Reference: PubChem BioAssay (EPA / NIEHS)
The source made the active and inactive calls. The calls were made as follows: active = hit-call score of the fitted dose curve at least 0.9, where 1 is the maximum; inactive = score below 0.9.

Assay: CCTE_Shafer_MEA_acute_per_network_burst_electrodes_number_mean: CCTE's Neural Acute Assay for Mean Number of Electrodes in a Network Burst, Shafer Lab (AID 2284021);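 also: curves fitted for decreases only so hits reduce electrodes per burst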
Protocol: CCTE_Shafer_MEA_acute assay is conducted using Axion Biosystems 48 well microelectrode array (MEA) plates and Maestro recording system. Each well of the MEA plate contains a grid of 16 microelectrodes embedded in the culture surface. Electrically active cells, such as neurons, can be cultured over the electrodes, and electrical activity in these cells can be recorded extracellularly. The spontaneous firing of neurons is captured from each electrode on a microsecond timescale providing both temporally and spatially precise data. […] The CCTE_Shafer_MEA_acute assay uses primary cultures of rat cortical neurons. As these cultures mature over time, neural networks develop functional activity and form cohesive networks in which electrical activity can be highly coordinated. Baseline 40-minute recordings are made on days post-plating 13 or 15, followed by a secondary 40-minute recording after chemical exposure.CCTE_Shafer_MEA_acute_per_network_burst_electrodes_number_mean is a component of the CCTE_Shafer_MEA_acute assay. It measures the average number of electrodes with activity during a network burst (a temporally-clustered group of action potential firing across multiple electrodes) in a recording in a microelectrode array (MEA) using Axion Biosystems Maestro 768 channel amplifier with the AxIS adaptive spike detector. The recordings before and after chemical treatment are used to calculate a percent change in the mean number of electrodes participating in network bursts in each well.Data from the assay component CCTE_Shafer_MEA_acute_per_network_burst_electrodes_number_mean was analyzed into 1 assay endpoint. This assay endpoint, CCTE_Shafer_MEA_acute_per_network_burst_electrodes_number_mean, was analyzed in the negative analysis fitting direction relative to DMSO as the negative control and baseline of activity. Using a type of functional reporter, gain or loss-of-signal activity can be used to understand electrical activity.
Spontaneous activity in the cortical cultures was recorded using an Axion Biosystems Maestro 768 channel amplifier and Axion Integrated Studios (AxIS) v1.8 (or later) software. The amplifier recorded from all channels simultaneously (gain = 1200 x; sampling rate = 12.5 kHz/channel): raw signals were filtered with a Butterworth band-pass filter (300-5000 Hz), which filters out slower local field potentials leaving only fast potentials, i.e., "spikes", arising from extracellular currents associated with action potentials (Pine 2006; Wheeler and Nam 2011). On-line spike detection of filtered signals was conducted with the AxIS adaptive spike detector, using a threshold of 8x the root mean squared (rms) noise on each channel. Any electrodes with rms noise levels greater than 5 uV were grounded (e.g., no data were recorded). Once grounded, an electrode was grounded for the duration of the experiment. All recordings were conducted at 37 C. Wells were deemed usable if on the day of the exposure >/= 10 electrodes were active (defined as >/= 5 spikes/min). On DIV 13 or 15, a minimum of three wells from one cortical culture preparation were treated with each compound (0.03-40 uM). Prior to recording baseline activity, each mwMEA plate was placed in the Maestro at 37 C and allowed to sit for 20 min while firing rates stabilized. Baseline activity (40 min) was recorded before the addition of each compound. An additional 40 min of spontaneous activity was recorded in the presence of each compound. Changes in network parameters relative to baseline were assessed following compound treatment.

SMILES | outcome
CCn1cc(C(=O)O)c(=O)c2ccc(C)nc21 | inactive
CCCO[Si](OCCC)(OCCC)OCCC | inactive
CC/C(=C(\c1ccccc1)c1ccc(OCCN(C)C)cc1)c1ccccc1 | inactive
CC(=O)c1ccc(C)cc1 | inactive
CC(C)CCCC(C)(C)O | inactive
CCCCN(CCO)CCO | inactive
CC(C)(CO)CO | inactive
N[C@@H](CCC(=O)O)C(=O)O | inactive
O=C(c1ccc(OCCN2CCCCC2)cc1)c1c(-c2ccc(O)cc2)sc2cc(O)ccc12 | inactive
CCCCOCCOCCO | inactive
c1ccc(OCCOc2ccccc2)cc1 | inactive
